PubChem BioAssay AID1159580 (chemical genetic matrix, 2015)
Where “and” joins values, the source holds several entries; their conditions need not be identical. Equal entries are not always repeated. Out of some 5,500 compounds screened, about 2,000 (36%) were called active. Inconclusive results (about 18%) are left out. No stated cut-off is given here; in the data, active means normalized growth mostly below about 0.91 (no sharp cut-off); inconclusive means no clear call, values can overlap the other calls; inactive means mostly above about 0.92. The list shows a part of the results.

Assay: chemical genetic growth profiling, strain panel (AID 1159580);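 further: tested at 20 µM; growth read once vehicle control cultures reached saturation at 30 °C; 1 = growth at the plate median or of vehicle wells; lower values mean less growth of the strain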
Conditions: S. cerevisiae deletion strains, growth OD

Measured: normalized growth

NC(=O)N1c2ccccc2C=Cc2ccccc21
inactive: locus YAL013W, strain DEP1, active compounds read low 1 | locus YAL021C, strain ccr4, active compounds read low 1.03 | locus YAL026C, strain drs2, active compounds read low 1.02 | locus YAL030W, strain snc1, active compounds read low 1.04 | locus YAL040C, strain CLN3, active compounds read low 1.01 | locus YBL061C, strain skt5, active compounds read low 1.03 | locus YBR009C, strain hhf1, active compounds read low 1.02 | locus YBR021W, strain FUR4, active compounds read low 1.03 | locus YBR023C, strain chs3, active compounds read low 1.02 | locus YBR171W, strain sec66, active compounds read low 1.03 | locus YBR229C, strain ROT2, active compounds read low 1.03 | locus YBR231C, strain swc5, active compounds read low 1.04 | locus YBR279W, strain paf1, active compounds read low 1.02 | locus YCL011C, strain gbp2, active compounds read low 1.02 | locus YCL016C, strain dcc1, active compounds read low 1.02 | locus YCL029C, strain bik1, active compounds read low 1.01 | locus YCL061C, strain MRC1, active compounds read low 1.02 | locus YCL069W, strain vba3, active compounds read low 1.03 | locus YCR088W, strain abp1, active compounds read low 1.01 | locus YDL005C, strain med2, active compounds read low 1.02 | locus YDL035C, strain GPR1, active compounds read low 1.07 | locus YDL040C, strain nat1, active compounds read low 1.03 | locus YDL074C, strain BRE1, active compounds read low 1.03 | locus YDL101C, strain DUN1, active compounds read low 1.01 | locus YDL185W, strain tfp1, active compounds read low 0.963 | locus YDL192W, strain arf1, active compounds read low 0.996 | locus YDR001C, strain nth1, active compounds read low 1.01 | locus YDR069C, strain doa4, active compounds read low 1.04 | locus YDR101C, strain arx1, active compounds read low 1.01 | locus YDR137W, strain rgp1, active compounds read low 1.07 | locus YDR159W, strain sac3, active compounds read low 1.03 | locus YDR162C, strain NBP2, active compounds read low 1.03 | locus YDR195W, strain ref2 1.06 | locus YDR297W, strain sur2, active compounds read low 1.02 | locus YDR318W, strain mcm21, active compounds read low 1.01 | locus YDR334W, strain swr1, active compounds read low 1.03 | locus YDR335W, strain msn5, active compounds read low 1.02 | locus YDR363W, strain ESC2, active compounds read low 1 | locus YDR388W, active compounds read low 1.01 | locus YDR392W, strain spt3, active compounds read low 0.984 | locus YDR502C, strain sam2, active compounds read low 0.993 | locus YEL003W, strain gim4, active compounds read low 1.02 | locus YEL037C, strain rad23, active compounds read low 1.02 | locus YEL061C, strain CIN8 (second series), active compounds read low 1.01 | locus YEL061C, strain CIN8, active compounds read low 1.01 | locus YER002W, strain NOP16, active compounds read low 1.04 | locus YER015W, strain faa2, active compounds read low 1.03 | locus YER016W, strain bim1, active compounds read low 1.02 | locus YER110C, active compounds read low 0.979 | locus YER111C, strain swi4, active compounds read low 1.03 | locus YER155C, strain BEM2 (second series), active compounds read low 1.01 | locus YER155C, strain BEM2, active compounds read low 1.01 | locus YER167W, strain BCK2, active compounds read low 1.01 | locus YFR010W, strain ubp6, active compounds read low 1.05 | locus YGL078C, strain dbp3, active compounds read low 0.991 | locus YGL086W, strain mad1, active compounds read low 1.01 | locus YGL167C, strain pmr1, active compounds read low 1.03 | locus YGL173C, strain kem1, active compounds read low 1.04 | locus YGL227W, strain vid30, active compounds read low 1.01 | locus YGL240W, strain doc1, active compounds read low 1.02 | locus YGL248W, strain PDE1, active compounds read low 1.05 | locus YGL253W, strain hxk2, active compounds read low 1.01 | locus YGR078C, strain PAC10, active compounds read low 1.02 and 1.01 | locus YGR135W, strain pre9, active compounds read low 0.99 | locus YGR252W, strain gcn5, active compounds read low 1.06 | locus YHR013C, strain ard1, active compounds read low 1.02 | locus YHR027C, strain rpn1, active compounds read low 1.02 | locus YHR030C, strain SLT2, active compounds read low 1.01 and 1 | locus YHR079C, strain IRE1 (second series), active compounds read low 0.98 | locus YHR079C, strain IRE1, active compounds read low 0.99 | locus YHR094C, strain hxt1, active compounds read low 1 | locus YHR129C, strain ARP1, active compounds read low 0.997 | locus YHR142W, strain chs7, active compounds read low 1.02 | locus YHR200W, strain rpn10, active compounds read low 0.995 | locus YIL066C, strain RNR3, active compounds read low 1.04 | locus YIL073C, strain SPO22, active compounds read low 1.05 | locus YIL125W, strain kgd1, active compounds read low 1 | locus YIR030C, strain dcg1, active compounds read low 0.976 | locus YJL092W, strain hpr5, active compounds read low 1.03 | locus YJL095W, strain BCK1 (second series), active compounds read low 1.03 | locus YJL095W, strain BCK1, active compounds read low 0.972 and 0.988 | locus YJL115W, strain asf1, active compounds read low 1.03 | locus YJL129C, strain trk1, active compounds read low 1.04 | locus YJL134W, strain LCB3, active compounds read low 1.02 | locus YJL154C, strain vps35, active compounds read low 1.01 | locus YJL164C, strain tpk1, active compounds read low 1.01 | locus YJL166W, strain qcr8, active compounds read low 1.02 | locus YJL168C, strain set2, active compounds read low 0.994 | locus YJL187C, strain SWE1 (second series), active compounds read low 1.02 | locus YJR043C, strain POL32, active compounds read low 1.09 | locus YJR066W, strain TOR1, active compounds read low 0.99 | locus YKL009W, strain mrt4, active compounds read low 0.918 | locus YKL068W, active compounds read low 1.01 | locus YKL085W, strain MDH1 (second series), active compounds read low 0.986 | locus YKL085W, strain MDH1, active compounds read low 0.986 | locus YKL160W, strain elf1, active compounds read low 1.03 | locus YKR001C, strain vps1, active compounds read low 0.989 | locus YKR026C, strain gcn3, active compounds read low 1.01 | locus YKR091W, strain srl3, active compounds read low 1.01 | locus YLL001W, strain dnm1, active compounds read low 1.02 | locus YLL026W, active compounds read low 1.03 | locus YLL041C, strain sdh2, active compounds read low 1.02 | locus YLR027C, strain aat2, active compounds read low 1.02 | locus YLR039C, strain RIC1, active compounds read low 1.09 | locus YLR058C, strain SHM2, active compounds read low 1.01 | locus YLR102C, strain apc9, active compounds read low 1.01 | locus YLR113W, strain HOG1, active compounds read low 0.972 | locus YLR221C, strain rsa3, active compounds read low 1.01 | locus YLR258W, strain gsy2, active compounds read low 1.02 | locus YLR262C, strain YPT6 (second series), active compounds read low 1.03 | locus YLR262C, strain YPT6, active compounds read low 1.1 | locus YLR268W, strain sec22, active compounds read low 0.993 | locus YLR320W, strain mms22, active compounds read low 1.03 | locus YLR330W, strain CHS5, active compounds read low 1 | locus YLR342W, strain FKS1 (second series), active compounds read low 1.12 | locus YLR342W, strain FKS1, active compounds read low 1.03 | locus YLR357W, strain rsc2, active compounds read low 1.09 | locus YLR370C, strain arc18, active compounds read low 1.02 | locus YLR371W, strain rom2, active compounds read low 0.994 | locus YLR384C, strain iki3, active compounds read low 1.02 | locus YLR418C, strain cdc73, active compounds read low 0.959 | locus YML016C, strain PPZ1, active compounds read low 1.02 | locus YML032C, strain rad52, active compounds read low 1 | locus YML120C, strain ndi1, active compounds read low 1.03 | locus YML124C, strain tub3, active compounds read low 0.998 | locus YMR058W, strain fet3, active compounds read low 1.01 | locus YMR078C, strain ctf18, active compounds read low 0.989 | locus YMR125W, strain sto1, active compounds read low 1.03 | locus YMR129W, active compounds read low 1.01 | locus YMR205C, strain PFK2, active compounds read low 1.03 | locus YMR223W, strain ubp8, active compounds read low 0.993 | locus YMR231W, strain pep5, active compounds read low 1.03 | locus YMR263W, strain SAP30, active compounds read low 1.01 | locus YMR307W, strain GAS1, active compounds read low 1.18 | locus YNL067W, strain RPL9B, active compounds read low 1.02 | locus YNL071W, strain lat1, active compounds read low 1.02 | locus YNL128W, strain TEP1, active compounds read low 1 | locus YNL175C, strain NOP13, active compounds read low 1.05 | locus YNL183C, strain NPR1, active compounds read low 0.948 | locus YNL197C, strain WHI3, active compounds read low 1.03 | locus YNL209W, strain ssb2, active compounds read low 1.02 | locus YNL224C, strain SQS1, active compounds read low 1.02 | locus YNL233W, strain BNI4, active compounds read low 0.981 | locus YNL248C, strain rpa49, active compounds read low 1.05 | locus YNL250W, strain rad50, active compounds read low 0.98 | locus YNL271C, strain bni1, active compounds read low 0.977 | locus YNL298W, strain CLA4, active compounds read low 0.976 | locus YNL307C, strain MCK1, active compounds read low 1 | locus YNL322C, strain KRE1 (second series), active compounds read low 1.03 | locus YNL322C, strain KRE1, active compounds read low 1.01 | locus YNR049C, strain mso1, active compounds read low 1.03 | locus YNR052C, strain pop2, active compounds read low 0.994 | locus YOL006C, strain TOP1, active compounds read low 1.02 | locus YOL012C, strain htz1 1.53 | locus YOL147C, strain pex11, active compounds read low 0.998 | locus YOR001W, strain rrp6, active compounds read low 1.04 | locus YOR061W, strain CKA2, active compounds read low 1.01 | locus YOR069W, strain VPS5, active compounds read low 1.04 | locus YOR070C, strain gyp1, active compounds read low 1.03 | locus YOR080W, strain dia2, active compounds read low 1.04 | locus YOR083W, strain WHI5 (second series), active compounds read low 0.999 | locus YOR083W, strain WHI5, active compounds read low 1.03 | locus YOR106W, strain vam3, active compounds read low 1.04 | locus YOR136W, strain idh2, active compounds read low 0.997 | locus YOR144C, strain elg1, active compounds read low 1 | locus YOR184W, strain ser1, active compounds read low 0.981 | locus YOR231W, strain MKK1, active compounds read low 1 | locus YOR265W, strain rbl2, active compounds read low 1.03 | locus YOR270C, strain vph1, active compounds read low 1.1 | locus YOR290C, strain snf2, active compounds read low 1.01 | locus YOR316C, strain cot1, active compounds read low 0.998 | locus YPL051W, strain arl3, active compounds read low 1.03 | locus YPL055C, strain LGE1, active compounds read low 1.01 | locus YPL078C, strain atp4, active compounds read low 1.02 | locus YPL106C, strain sse1, active compounds read low 1.05 | locus YPL240C, strain hsp82, active compounds read low 1.02 | locus YPL241C, strain CIN2, active compounds read low 1.02 and 1.01 | locus YPL256C, strain CLN2, active compounds read low 1 | locus YPR119W, strain clb2, active compounds read low 0.996 | locus YPR141C, strain kar3, active compounds read low 0.992 | locus YPR163C, strain tif3, active compounds read low 1 | locus YPR167C, strain met16, active compounds read low 0.991 | strain wtn01, active compounds read low 1.01
